Common to all, as to assay: DAPPL (digital affinity profiling via proximity ligation, sequencing); 10 mM Tris-HCl pH 7.5, 50 mM NaCl, 1 mM DTT, 4% glycerol, room temperature, 30 min; GST-TFs on glutathione beads, 16-mer random dsDNA library, 0.1% formaldehyde crosslink after washing; high values mean tight binding
The target in one assay is T1, FEV (Homo sapiens, UniProt Q99581 1-238).
T1 sequence: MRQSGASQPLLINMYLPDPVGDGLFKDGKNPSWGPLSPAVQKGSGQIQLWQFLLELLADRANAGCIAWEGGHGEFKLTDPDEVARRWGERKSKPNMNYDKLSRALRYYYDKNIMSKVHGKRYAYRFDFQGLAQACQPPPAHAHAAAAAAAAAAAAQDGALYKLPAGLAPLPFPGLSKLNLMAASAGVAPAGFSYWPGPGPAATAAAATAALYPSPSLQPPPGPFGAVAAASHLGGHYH
The note with it: protein: recombinant; tags: N-terminal GST; dsDNA, one strand shown. The procedure, abridged:
(§1)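 Pools were built from human transcription factors expressed in yeast as GST fusions, captured on glutathione beads and DNA-barcoded, along with a tag-only sample. Incubation with 200 nmole of a 16-mer random double-stranded DNA library lasted 30 min at room temperature in Tris/NaCl/DTT/glycerol buffer, and was followed by washing, 0.1% formaldehyde crosslinking, proximity ligation, PCR amplification and Illumina NextSeq500 sequencing. Binding signal is the quotient of each hexamer's read frequency for a factor and its frequency for the tag-only sample.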

The target of the next assay is ETV5 (Homo sapiens, UniProt P41161 1-510). Particulars: protein: recombinant; tags: N-terminal GST; dsDNA, one strand shown. The procedure, abridged:
as §1

For the next assay, the target named is HSF1 (Homo sapiens, UniProt Q00613 1-529). The note with it: protein: recombinant; tags: N-terminal GST; chain copies: 3; dsDNA, one strand shown. The procedure, abridged: as §1
Another assay concerns the target T2, SPIC (Homo sapiens, UniProt Q8N5J4 1-248).
T2 sequence: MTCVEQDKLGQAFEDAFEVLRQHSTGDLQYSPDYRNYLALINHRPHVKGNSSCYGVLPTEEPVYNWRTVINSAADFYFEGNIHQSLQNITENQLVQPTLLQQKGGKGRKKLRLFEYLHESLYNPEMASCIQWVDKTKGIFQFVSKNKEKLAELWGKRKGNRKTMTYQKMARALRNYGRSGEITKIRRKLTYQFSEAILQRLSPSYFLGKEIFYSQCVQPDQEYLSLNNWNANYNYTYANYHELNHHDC
The note with it: protein: recombinant; tags: N-terminal GST; dsDNA, one strand shown. The procedure, abridged: as §1

The target of the next assay is ELF4 (Homo sapiens, UniProt Q99607 1-663). The note with it: protein: recombinant; tags: N-terminal GST; dsDNA, one strand shown. In short, it runs like this:
as §1

The target of a further assay is T3, ELK4 (Homo sapiens, UniProt P28324-2 1-405).
T3 sequence: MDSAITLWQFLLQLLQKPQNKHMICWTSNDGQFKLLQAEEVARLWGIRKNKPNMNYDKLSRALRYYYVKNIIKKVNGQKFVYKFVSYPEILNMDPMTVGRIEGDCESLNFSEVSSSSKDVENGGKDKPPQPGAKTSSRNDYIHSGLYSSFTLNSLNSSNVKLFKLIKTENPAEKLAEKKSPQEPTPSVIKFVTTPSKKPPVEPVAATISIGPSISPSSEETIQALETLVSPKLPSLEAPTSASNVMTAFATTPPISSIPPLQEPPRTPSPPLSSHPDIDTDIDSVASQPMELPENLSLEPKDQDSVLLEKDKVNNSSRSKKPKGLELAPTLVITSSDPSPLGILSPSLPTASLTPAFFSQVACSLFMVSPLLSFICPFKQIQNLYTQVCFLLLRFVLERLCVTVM
Particulars: protein: recombinant; tags: N-terminal GST; dsDNA, one strand shown. In short, it runs like this: as §1

In another assay the target is T4, ETV2 (Homo sapiens, UniProt O00321 1-342).
T4 sequence: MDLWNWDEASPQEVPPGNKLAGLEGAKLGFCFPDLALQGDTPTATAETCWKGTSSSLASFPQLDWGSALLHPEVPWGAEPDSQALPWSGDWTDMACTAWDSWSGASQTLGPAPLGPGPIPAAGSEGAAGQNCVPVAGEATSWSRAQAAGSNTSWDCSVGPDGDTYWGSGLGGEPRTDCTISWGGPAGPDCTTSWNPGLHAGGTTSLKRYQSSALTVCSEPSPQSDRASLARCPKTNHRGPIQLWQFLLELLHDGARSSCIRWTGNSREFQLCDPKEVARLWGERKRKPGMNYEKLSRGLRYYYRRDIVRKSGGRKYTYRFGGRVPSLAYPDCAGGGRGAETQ
Particulars: protein: recombinant; tags: N-terminal GST; dsDNA, one strand shown. In short, it runs like this:
as §1

Another assay has as its target T5, ELF3 (Homo sapiens, UniProt P78545 1-371).
T5 sequence: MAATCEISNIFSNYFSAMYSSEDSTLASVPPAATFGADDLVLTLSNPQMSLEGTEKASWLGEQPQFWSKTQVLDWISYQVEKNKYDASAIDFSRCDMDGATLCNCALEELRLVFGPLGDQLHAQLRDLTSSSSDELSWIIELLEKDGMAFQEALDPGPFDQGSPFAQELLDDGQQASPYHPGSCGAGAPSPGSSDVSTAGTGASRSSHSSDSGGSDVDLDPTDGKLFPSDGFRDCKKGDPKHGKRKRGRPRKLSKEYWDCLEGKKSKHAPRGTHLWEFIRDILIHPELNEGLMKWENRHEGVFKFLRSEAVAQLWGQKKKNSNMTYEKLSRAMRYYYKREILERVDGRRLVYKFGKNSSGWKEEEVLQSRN
The note with it: protein: recombinant; tags: N-terminal GST; dsDNA, one strand shown. The procedure, abridged:
as §1

A further assay deals with CRX (Homo sapiens, UniProt O43186 1-299). Particulars: protein: recombinant; tags: N-terminal GST; dsDNA, one strand shown. In short, it runs like this:
as §1

Another assay addresses ETV1 (Homo sapiens, UniProt P50549 1-477). Particulars: protein: recombinant; tags: N-terminal GST; dsDNA, one strand shown. In short, it runs like this: as §1
In the next assay the target is T6, ERF (Homo sapiens, UniProt P50548 1-548).
T6 sequence: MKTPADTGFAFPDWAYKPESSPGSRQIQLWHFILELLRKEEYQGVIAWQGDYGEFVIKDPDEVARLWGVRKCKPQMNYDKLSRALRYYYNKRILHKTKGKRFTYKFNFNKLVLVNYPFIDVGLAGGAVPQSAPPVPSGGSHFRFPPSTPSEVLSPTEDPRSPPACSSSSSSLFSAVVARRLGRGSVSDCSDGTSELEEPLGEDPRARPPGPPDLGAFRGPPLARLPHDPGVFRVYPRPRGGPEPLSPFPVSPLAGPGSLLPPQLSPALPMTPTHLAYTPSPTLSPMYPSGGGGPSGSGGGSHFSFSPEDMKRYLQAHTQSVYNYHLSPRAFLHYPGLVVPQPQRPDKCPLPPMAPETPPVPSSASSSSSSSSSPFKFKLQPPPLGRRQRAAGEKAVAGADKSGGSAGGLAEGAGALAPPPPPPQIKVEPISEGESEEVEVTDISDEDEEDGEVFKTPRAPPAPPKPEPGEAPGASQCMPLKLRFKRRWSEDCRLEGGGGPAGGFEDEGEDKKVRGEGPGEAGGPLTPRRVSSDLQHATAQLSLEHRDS
The note with it: protein: recombinant; tags: N-terminal GST; dsDNA, one strand shown. The procedure, abridged: as §1

The next assay concerns the target T7, ETV3L (Homo sapiens, UniProt Q6ZN32 1-361).
T7 sequence: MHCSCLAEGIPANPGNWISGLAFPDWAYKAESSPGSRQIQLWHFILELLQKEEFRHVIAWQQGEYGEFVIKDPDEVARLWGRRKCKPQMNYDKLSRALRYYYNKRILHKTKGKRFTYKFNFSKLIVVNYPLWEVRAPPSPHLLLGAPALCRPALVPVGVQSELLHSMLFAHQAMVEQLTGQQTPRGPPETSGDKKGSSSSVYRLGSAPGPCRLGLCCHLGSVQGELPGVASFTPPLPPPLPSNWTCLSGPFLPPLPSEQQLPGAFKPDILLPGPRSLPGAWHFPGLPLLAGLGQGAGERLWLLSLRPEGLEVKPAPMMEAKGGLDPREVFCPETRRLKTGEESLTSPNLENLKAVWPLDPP
The note with it: protein: recombinant; tags: N-terminal GST; dsDNA, one strand shown. The procedure, abridged:
as §1

For a further assay, the target named is T8, ETS2 (Homo sapiens, UniProt P15036 1-469).
T8 sequence: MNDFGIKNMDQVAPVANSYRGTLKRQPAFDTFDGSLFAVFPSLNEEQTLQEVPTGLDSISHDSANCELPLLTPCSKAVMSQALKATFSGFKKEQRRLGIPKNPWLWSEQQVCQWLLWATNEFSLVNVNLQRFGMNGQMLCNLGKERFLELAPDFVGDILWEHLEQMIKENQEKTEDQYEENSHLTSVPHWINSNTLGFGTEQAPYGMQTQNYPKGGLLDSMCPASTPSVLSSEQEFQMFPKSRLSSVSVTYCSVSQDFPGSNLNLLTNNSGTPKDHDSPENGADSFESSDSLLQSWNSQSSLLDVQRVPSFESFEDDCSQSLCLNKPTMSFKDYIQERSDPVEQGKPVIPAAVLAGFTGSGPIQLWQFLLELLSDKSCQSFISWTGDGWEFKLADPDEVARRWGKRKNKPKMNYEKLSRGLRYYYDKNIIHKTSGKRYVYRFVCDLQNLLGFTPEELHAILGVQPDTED
The note with it: protein: recombinant; tags: N-terminal GST; dsDNA, one strand shown. In short, it runs like this:
as §1

The target of the next assay is T9, SPDEF (Homo sapiens, UniProt O95238 1-335).
T9 sequence: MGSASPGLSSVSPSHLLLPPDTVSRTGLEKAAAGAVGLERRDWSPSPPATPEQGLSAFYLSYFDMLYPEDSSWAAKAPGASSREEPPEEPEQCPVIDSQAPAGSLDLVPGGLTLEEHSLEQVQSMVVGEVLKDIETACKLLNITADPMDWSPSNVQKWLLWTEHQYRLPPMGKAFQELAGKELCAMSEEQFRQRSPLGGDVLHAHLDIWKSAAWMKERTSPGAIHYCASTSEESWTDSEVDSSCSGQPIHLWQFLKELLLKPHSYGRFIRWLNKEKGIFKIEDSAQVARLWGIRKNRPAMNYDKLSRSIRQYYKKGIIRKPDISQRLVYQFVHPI
The note with it: protein: recombinant; tags: N-terminal GST; dsDNA, one strand shown. In short, it runs like this:
as §1

Another assay has as its target T10, ETV7 (Homo sapiens, UniProt Q9Y603 1-341).
T10 sequence: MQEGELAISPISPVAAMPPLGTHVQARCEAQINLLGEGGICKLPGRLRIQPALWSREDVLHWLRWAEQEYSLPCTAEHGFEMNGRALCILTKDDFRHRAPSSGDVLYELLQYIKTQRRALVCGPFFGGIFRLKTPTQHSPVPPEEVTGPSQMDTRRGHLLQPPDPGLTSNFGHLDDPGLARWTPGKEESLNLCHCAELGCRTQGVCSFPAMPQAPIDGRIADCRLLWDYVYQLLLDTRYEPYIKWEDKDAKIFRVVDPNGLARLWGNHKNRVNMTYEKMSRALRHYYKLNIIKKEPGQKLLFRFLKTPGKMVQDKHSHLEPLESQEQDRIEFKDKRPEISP
The note with it: protein: recombinant; tags: N-terminal GST; dsDNA, one strand shown. The procedure, abridged: as §1

Another assay concerns the target T11, ELF5 (Homo sapiens, UniProt Q9UKW6-2 1-255).
T11 sequence: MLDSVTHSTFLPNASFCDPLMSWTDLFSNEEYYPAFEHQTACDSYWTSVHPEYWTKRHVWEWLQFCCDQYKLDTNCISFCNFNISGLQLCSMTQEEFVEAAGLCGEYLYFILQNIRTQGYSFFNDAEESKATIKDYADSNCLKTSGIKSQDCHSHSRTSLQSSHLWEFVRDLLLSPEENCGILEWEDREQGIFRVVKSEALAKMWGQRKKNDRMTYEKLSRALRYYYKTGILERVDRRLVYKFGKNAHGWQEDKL
The note with it: protein: recombinant; tags: N-terminal GST; dsDNA, one strand shown. The procedure, abridged:
as §1

A further assay concerns the target T12, ETV3 (Homo sapiens, UniProt P41162-2 1-143).
T12 sequence: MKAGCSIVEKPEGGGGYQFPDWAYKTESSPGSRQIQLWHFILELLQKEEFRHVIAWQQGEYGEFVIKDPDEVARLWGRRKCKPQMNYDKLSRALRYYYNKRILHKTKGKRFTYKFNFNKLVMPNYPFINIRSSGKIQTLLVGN
The note with it: protein: recombinant; tags: N-terminal GST; dsDNA, one strand shown. The procedure, abridged:
as §1

The next assay concerns the target ETV6 (Homo sapiens, UniProt P41212 1-452). Particulars: protein: recombinant; tags: N-terminal GST; dsDNA, one strand shown. The procedure, abridged:
as §1

The record followed here is article PMC7862700, “An all-to-all approach to the identification of sequence-specific readers for epigenetic DNA modifications on cytosine”.

Chain of CRX (O43186 whole entry): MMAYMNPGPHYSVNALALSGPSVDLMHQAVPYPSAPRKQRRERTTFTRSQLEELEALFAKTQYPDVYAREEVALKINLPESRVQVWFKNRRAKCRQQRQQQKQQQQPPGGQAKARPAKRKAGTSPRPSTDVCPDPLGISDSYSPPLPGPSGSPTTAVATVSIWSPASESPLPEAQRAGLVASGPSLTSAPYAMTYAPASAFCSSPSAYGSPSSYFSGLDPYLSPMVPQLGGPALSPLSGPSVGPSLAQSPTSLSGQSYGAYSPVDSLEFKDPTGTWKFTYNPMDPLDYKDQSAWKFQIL
Chain of HSF1 (Q00613 whole entry): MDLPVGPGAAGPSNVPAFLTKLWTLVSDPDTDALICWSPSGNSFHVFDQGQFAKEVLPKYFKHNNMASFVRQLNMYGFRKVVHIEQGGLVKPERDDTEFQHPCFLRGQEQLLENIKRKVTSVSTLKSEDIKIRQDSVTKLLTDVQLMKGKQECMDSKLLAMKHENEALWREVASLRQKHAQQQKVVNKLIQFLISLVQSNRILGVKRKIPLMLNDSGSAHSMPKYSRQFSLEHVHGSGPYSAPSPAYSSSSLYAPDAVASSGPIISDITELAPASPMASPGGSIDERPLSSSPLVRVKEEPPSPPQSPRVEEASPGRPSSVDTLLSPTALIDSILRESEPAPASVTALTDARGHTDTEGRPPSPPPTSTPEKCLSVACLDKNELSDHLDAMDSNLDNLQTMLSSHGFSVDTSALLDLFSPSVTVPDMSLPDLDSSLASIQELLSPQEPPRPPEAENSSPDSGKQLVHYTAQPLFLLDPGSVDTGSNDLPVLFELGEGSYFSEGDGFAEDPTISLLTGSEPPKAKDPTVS
Chain of ELF4 (Q99607 whole entry): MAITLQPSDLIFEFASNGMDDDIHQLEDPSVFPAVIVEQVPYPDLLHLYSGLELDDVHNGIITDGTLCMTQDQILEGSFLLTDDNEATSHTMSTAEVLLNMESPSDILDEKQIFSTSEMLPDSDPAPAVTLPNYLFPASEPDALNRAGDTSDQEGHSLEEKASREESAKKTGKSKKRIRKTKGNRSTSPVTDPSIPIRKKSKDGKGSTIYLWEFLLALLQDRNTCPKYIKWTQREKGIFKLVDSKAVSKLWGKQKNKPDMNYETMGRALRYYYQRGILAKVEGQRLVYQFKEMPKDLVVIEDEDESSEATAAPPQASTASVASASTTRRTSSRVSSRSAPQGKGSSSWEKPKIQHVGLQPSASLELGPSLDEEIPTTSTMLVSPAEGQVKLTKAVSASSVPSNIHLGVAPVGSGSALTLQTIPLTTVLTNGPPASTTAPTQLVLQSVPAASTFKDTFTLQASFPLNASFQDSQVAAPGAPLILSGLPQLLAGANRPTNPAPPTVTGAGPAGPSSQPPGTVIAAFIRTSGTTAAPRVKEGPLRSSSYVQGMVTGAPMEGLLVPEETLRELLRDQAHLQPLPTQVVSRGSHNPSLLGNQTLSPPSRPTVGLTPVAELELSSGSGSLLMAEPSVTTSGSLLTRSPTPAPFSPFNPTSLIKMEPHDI
Chain of ETV6 (P41212 whole entry): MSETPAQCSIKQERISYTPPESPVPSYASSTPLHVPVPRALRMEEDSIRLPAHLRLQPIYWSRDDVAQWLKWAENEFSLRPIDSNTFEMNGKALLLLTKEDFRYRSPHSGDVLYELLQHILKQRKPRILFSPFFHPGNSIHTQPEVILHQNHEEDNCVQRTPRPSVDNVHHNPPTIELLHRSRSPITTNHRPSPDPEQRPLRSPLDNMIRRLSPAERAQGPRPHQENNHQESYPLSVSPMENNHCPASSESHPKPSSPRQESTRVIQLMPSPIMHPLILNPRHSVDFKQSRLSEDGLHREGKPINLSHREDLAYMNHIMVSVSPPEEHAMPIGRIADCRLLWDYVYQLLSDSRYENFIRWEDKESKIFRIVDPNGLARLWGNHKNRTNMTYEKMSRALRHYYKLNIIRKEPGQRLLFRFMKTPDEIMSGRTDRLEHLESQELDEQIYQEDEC
Chain of ETV5 (P41161 whole entry): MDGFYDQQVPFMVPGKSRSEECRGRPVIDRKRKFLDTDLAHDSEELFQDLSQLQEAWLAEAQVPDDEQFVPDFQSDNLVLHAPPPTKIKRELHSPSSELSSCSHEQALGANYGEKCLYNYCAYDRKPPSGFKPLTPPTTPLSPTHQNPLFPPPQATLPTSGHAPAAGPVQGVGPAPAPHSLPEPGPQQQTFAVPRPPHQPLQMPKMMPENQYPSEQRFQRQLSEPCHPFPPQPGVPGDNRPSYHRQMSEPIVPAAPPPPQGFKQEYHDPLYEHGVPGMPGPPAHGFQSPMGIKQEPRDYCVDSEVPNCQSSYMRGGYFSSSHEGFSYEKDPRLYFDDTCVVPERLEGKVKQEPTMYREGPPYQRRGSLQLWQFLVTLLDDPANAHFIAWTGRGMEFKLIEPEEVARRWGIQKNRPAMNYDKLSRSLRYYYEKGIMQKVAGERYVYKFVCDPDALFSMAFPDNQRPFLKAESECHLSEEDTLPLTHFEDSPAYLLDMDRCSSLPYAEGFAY
Chain of ETV1 (P50549 whole entry): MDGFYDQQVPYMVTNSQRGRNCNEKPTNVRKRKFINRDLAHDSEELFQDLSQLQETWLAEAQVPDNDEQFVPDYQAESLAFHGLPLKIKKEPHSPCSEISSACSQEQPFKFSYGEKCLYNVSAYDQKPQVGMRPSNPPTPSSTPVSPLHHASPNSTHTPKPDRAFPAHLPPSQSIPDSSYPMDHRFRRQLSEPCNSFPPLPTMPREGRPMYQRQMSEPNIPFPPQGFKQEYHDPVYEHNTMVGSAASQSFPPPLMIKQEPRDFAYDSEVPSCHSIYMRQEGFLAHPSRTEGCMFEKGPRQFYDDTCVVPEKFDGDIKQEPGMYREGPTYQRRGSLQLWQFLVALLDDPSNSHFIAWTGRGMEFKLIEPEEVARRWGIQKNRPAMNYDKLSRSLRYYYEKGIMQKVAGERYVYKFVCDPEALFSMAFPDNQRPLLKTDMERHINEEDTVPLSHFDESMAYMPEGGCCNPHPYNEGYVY

Regarding GGTATT, the binding signal with FEV was 1.1 fold enrichment (6-mer frequency, TF over GST control); with ETV5, 1.16 fold enrichment (6-mer frequency, TF over GST control); with HSF1, 1.39 fold enrichment (6-mer frequency, TF over GST control); in the assay with SPIC it was 1.14 fold enrichment (6-mer frequency, TF over GST control); with ELF4, 1.12 fold enrichment (6-mer frequency, TF over GST control); in the assay with ELK4, 1.14 fold enrichment (6-mer frequency, TF over GST control). Besides, the binding signal with ETV2 was 1.12 fold enrichment (6-mer frequency, TF over GST control); with ELF3, 1.1 fold enrichment (6-mer frequency, TF over GST control); in the assay with CRX, 1.66 fold enrichment (6-mer frequency, TF over GST control); with ETV1 it was 1.16 fold enrichment (6-mer frequency, TF over GST control); with ERF it was 1.2 fold enrichment (6-mer frequency, TF over GST control); with ETV3L it was 1.18 fold enrichment (6-mer frequency, TF over GST control). Moreover, the binding signal is 1.2 fold enrichment (6-mer frequency, TF over GST control) with ETS2; 1.27 fold enrichment (6-mer frequency, TF over GST control) with SPDEF; 1.24 fold enrichment (6-mer frequency, TF over GST control) with ETV7; 1.16 fold enrichment (6-mer frequency, TF over GST control) in the assay with ELF5; 1.12 fold enrichment (6-mer frequency, TF over GST control) with ETV3; 1.24 fold enrichment (6-mer frequency, TF over GST control) in the assay with ETV6.
